RECQ1 inh: RECQ1 (human) helicase inhibition. hit rate 0.54% among 240,000. RECQ1 DNA unwinding, red fluorescence kinetic read. P46063. Potency, µM (series often up to 57.3 µM), for inactives: at the top dose activity, negative = inhibition, hits mostly inhibitors;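 also: potency is read from the fitted curve at half-maximal effect; plate controls were vehicle for no effect and no enzyme for full effect; nearly all actives have a fitted effect of over 30% in size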
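RECQ1T1 50 nM; forked duplex (20 bp + 30-nt ss tails) 200 nM, ATP 2 mM final; pH 8.0, 2 mM MgCl2, 2.5 ug/ml poly(dI-dC); 15 min compound preincubation; discontinuous kinetic read over 2 h at RT.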
FEN1 inh: human FEN1 inhibition; P39748; Recombinant FEN1 flap cleavage, fluorescence, 15 min; Potency, µM (highest dose often 114 µM), without a hit: at the highest dose activity change, negative = inhibition, actives largely listed as inhibitors; hit rate 0.35% among 390,000; AID 588795; also: potency is read from the fitted curve at half-maximal effect; nearly all actives have a fitted effect of over 65% in size
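Concentration–response screening of FEN1 (10 nM): 15 min compound preincubation at room temperature, reaction started with 50 nM substrate and read at 0 and 15 min. Corrected, normalized data were fitted by a four-parameter Hill equation.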
BLM helicase inh: Bloom syndrome helicase (human) inhibition; P54132; recombinant BLM DNA unwinding, fluorescence dequenching; Potency, µM (top dose mostly 56.1 µM), for inactives: top-dose activity change, negative = inhibition, usual class: inhibitors; hit rate 0.2% among 350,000;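 also: potency is read from the fitted curve at half-maximal effect; plate controls were vehicle for no effect and no enzyme for full effect; nearly all actives have a fitted effect of over 35% in size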
PI5P4Ka inh: PI5P4K alpha (human) kinase inhibition; hit rate 1.2% among 330,000; P48426; PI5P4Kalpha enzyme, ADP-Glo luminescence, 60 min; hits give low values; max response, %; active = max response of -50% or lower; inconclusive = between -30% and -50%; inactive = -30% or higher; also: value at the top dose of about 77 µM
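ADP-Glo luminescence end-point read after a 60 min room-temperature kinase reaction of PI5P4Kalpha plus substrate, initiated with ATP at 5 microM final. Buffer: 0.038 M HEPES pH 7.4, EGTA, 0.1% CHAPS, 5% DMSO.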
APE1 inh-1: inhibitors of human APE1 endonuclease. recombinant APE1, TAMRA/BHQ-2 abasic DNA cleavage fluorescence. AID 2517. Potency, µM (top dose mostly 65.8 µM), without a hit: top-dose activity change, negative = inhibition, actives largely listed as inhibitors. hit rate 0.35% among 350,000. P27695;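 also: potency is read from the fitted curve at half-maximal effect; plate controls were vehicle for no effect and reference inhibitor for full effect; nearly all actives have a fitted effect of over 55% in size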
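Activity was derived from the fluorescence gain between first and third kinetic reads (60 s intervals, ex 525/em 598 nm) after 50 nM THF-abasic TAMRA/BHQ-2 duplex was added to 0.75 nM APE1 preincubated 15 min with compound.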
GCN5L2 inh: blocks human GCN5L2 histone acetyltransferase. AID 504327. Q92830. hit rate 0.21% among 390,000. GCN5L2 HAT assay, ThioGlo1 CoA-SH fluorescence. Potency, µM (series often up to 58.9 µM), inactives show top-dose activity change, negative = inhibition, most hits filed as inhibitors; also: potency is read from the fitted curve at half-maximal effect
Target sequence (Q92830 whole entry, looked up): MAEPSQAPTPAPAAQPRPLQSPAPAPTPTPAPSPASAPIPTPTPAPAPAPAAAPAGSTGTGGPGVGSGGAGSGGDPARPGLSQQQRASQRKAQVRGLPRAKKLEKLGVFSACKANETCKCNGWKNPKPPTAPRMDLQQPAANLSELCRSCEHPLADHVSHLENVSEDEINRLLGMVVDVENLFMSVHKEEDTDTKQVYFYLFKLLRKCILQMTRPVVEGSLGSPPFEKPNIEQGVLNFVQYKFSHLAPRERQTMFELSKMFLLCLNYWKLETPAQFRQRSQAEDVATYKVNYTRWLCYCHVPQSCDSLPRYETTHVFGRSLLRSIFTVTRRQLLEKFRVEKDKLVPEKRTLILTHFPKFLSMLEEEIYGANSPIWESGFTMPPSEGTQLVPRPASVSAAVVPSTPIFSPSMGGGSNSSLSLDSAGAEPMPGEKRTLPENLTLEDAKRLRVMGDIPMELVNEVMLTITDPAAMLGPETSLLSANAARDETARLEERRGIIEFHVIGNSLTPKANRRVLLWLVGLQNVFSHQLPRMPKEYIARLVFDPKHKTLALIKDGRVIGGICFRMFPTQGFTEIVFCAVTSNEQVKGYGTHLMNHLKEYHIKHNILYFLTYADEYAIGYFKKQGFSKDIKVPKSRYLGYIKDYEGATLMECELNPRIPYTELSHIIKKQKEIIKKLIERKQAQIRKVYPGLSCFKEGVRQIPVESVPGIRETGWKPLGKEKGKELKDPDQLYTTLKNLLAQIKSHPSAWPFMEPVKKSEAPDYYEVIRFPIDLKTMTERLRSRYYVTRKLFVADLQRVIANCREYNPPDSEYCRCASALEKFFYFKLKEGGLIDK
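Titration-based screen in which CoA formation is detected via maleimide probe ThioGlo1 (50uM) turning fluorescent on thiol reaction; substrates H3(1-25) 75uM and acetyl-CoA 70uM, GCN5L2 20nM, 20 min incubation at room temperature.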
APE1 dye cs: DNA dye displacement counter-screen activity; Potency, µM (series often up to 28.5 µM), for inactives: at the highest dose activity change, negative = inhibition, hits mostly inhibitors; hit rate 7% among 480; shares compounds with APE1 inh-1; DNA fluorescent dye displacement counterscreen, fluorescence;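 also: loss of thiazole orange fluorescence as the dye is displaced from duplex DNA; potency is read from the fitted curve at half-maximal effect; 0% = ThO with dsDNA and no compound and -100% = ThO without dsDNA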
EndoIV counter: blocks E. coli endonuclease IV DNA cleavage. shares compounds with APE1 inh-1. E. coli Endo IV, fluorogenic AP-site DNA cleavage. Potency, µM (highest dose often 27.1 µM), inactives show top-dose activity change, negative = inhibition, actives largely listed as inhibitors. hit rate 4% among 560. AID 2565;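 also: potency is read from the fitted curve at half-maximal effect; plate controls were uninhibited enzyme wells for no effect and no enzyme buffer wells for full effect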
APE1 inh-2: confirmation of inhibitors of human APE1 endonuclease; shares compounds with APE1 inh-1; hit rate 44% among 750; AID 2572; purified APE1, fluorogenic abasic-site DNA cleavage; Potency, µM (highest dose often 57.1 µM), for inactives: at the highest dose activity change, negative = inhibition, actives largely listed as inhibitors; also: potency is read from the fitted curve at half-maximal effect; nearly all actives have a fitted effect of over 30% in size
APE1 FP: APE1 (human) DNA binding inhibition, fluorescence polarization; shares compounds with APE1 inh-1; APE1 binding to TAMRA-labelled double-stranded DNA, fluorescence polarization displacement; Potency, µM (doses to about 28.5 µM), without a hit: at the highest dose activity, negative = inhibition, actives largely listed as inhibitors; hit rate 7% among 480; also: potency is read from the fitted curve at half-maximal effect
* hit, by the source's call; ! = repeats disagree; [ ] = another dose, or the depositor's remark. Hits are enriched below; roughly 1.5% of the tested compounds scored in any of these assays. Unless noted, calls follow the shape of the dose curve; as a rule, active = well fitted curve in the direction sought with a large enough effect; inconclusive = small, poorly fitted or top-dose-only effect, or another doubt; inactive = no such curve, though single readings can be large; an effect the other way counts as inactive or inconclusive. Unless noted, % is scaled to controls: 0 for no effect and ±100 for the full control effect.

Screening NCCCC[C@H](NC(=O)[C@H](CS)NC(=O)[C@@H](N)Cc1cnc[nH]1)C(=O)N[C@@H](Cc1ccccc1)C(=O)N[C@@H](Cc1c[nH]c2ccccc12)C(=O)N[C@@H](Cc1c[nH]c2ccccc12)C(=O)O returned RECQ1 inh 13%, BLM helicase inh 2%, APE1 inh-1 -3% and GCN5L2 inh 2%.
Cc1nc(N=Nc2ccc(C(=O)O)cc2)c(COP(=O)(O)O)c(C=O)c1O was read as RECQ1 inh -1%, APE1 inh-1 inconclusive, GCN5L2 inh -15%, EndoIV counter -10%[57.1 µM] and APE1 inh-2 14µM*.
Screening CC1=N/C(=C/c2ccco2)C(=O)O1 returned RECQ1 inh inconclusive, FEN1 inh -21%, BLM helicase inh 2%, PI5P4Ka inh -4, APE1 inh-1 25µM*, GCN5L2 inh -28%, APE1 dye cs -6%, EndoIV counter 9%, APE1 inh-2 35µM* and APE1 FP -19%.
For CCCCCCCCCC[n+]1cccc2cc(Br)ccc21 the results were FEN1 inh 3%.
Screening Nc1cc([N+](=O)[O-])ccc1N1C(=O)CCCC1=O returned RECQ1 inh inactive, FEN1 inh 0%, BLM helicase inh -16%, PI5P4Ka inh -9, APE1 inh-1 inconclusive, GCN5L2 inh -2% and APE1 inh-2 inconclusive.
For Cc1ccc(Cl)cc1N1CCN(S(=O)(=O)c2ccc3[nH]c4c(c3c2)CCCCC4)CC1 the results were FEN1 inh -10%, BLM helicase inh -14% and GCN5L2 inh 15%.
CCOC(=O)c1ccccc1NC(=O)N(Cc1ccco1)C1CCN(C(C)=O)CC1 was read as FEN1 inh 15%, BLM helicase inh 2% and GCN5L2 inh 1%.
Cc1ccc(NS(=O)(=O)c2cc(C(=O)N3CCc4ccccc4C3)ccc2Cl)cc1 was read as RECQ1 inh inconclusive, FEN1 inh 6%, BLM helicase inh -10%, APE1 inh-1 -4% and GCN5L2 inh -13%.
Screening S=C(S)OC1CC2CC1C1CCCC21 (stereo not drawn) returned RECQ1 inh -2%, FEN1 inh 2%, PI5P4Ka inh -21, APE1 inh-1 2%, GCN5L2 inh 8%, EndoIV counter -12%[57.1 µM] and APE1 inh-2 -5%.
`O=c1c(-c2ccc3c(c2)OCCO3)coc2cc(O)cc(O)c12` gave RECQ1 inh -1%, FEN1 inh 7%, BLM helicase inh inconclusive, PI5P4Ka inh -16, APE1 inh-1 4% and GCN5L2 inh inconclusive.
Screening O=C(Nc1nnc(C23CC4CC(CC(C4)C2)C3)s1)c1ccc(N2C(=O)CCC2=O)cc1 returned RECQ1 inh -17%, FEN1 inh 3%, BLM helicase inh -3%, PI5P4Ka inh -19, APE1 inh-1 10µM*, GCN5L2 inh inconclusive and APE1 inh-2 -23%.
`CSCC[C@H](NC(=O)[C@H](Cc1c[nH]c2ccccc12)NC(=O)CNC(=O)[C@H](Cc1ccc(O)cc1)NC(=O)[C@H](C)NC(=O)[C@H](CCC(=O)O)NC(=O)[C@H](CCC(=O)O)NC(=O)[C@H](CCC(=O)O)NC(=O)[C@H](CCC(=O)O)NC(=O)[C@H](CCC(=O)O)NC(=O)[C@H](CC(C)C)NC(=O)[C@H](Cc1c[nH]c2ccccc12)NC(=O)[C@@H]1CCCN1C(=O)CNC(=O)[C@@H]1CCC(=O)N1)C(=O)N[C@@H](CC(=O)O)C(=O)N[C@@H](Cc1ccccc1)C(=O)NCC(=O)O` gave RECQ1 inh -3%, BLM helicase inh -4%, APE1 inh-1 2% and GCN5L2 inh -3%.
Screening CCC(C)C(=O)OCC1(c2ccc(C)cc2OC(=O)C(C)C)CO1 (stereo not drawn) returned RECQ1 inh -14%, FEN1 inh -9%, BLM helicase inh -12%, PI5P4Ka inh -2, APE1 inh-1 inconclusive, GCN5L2 inh -17%, APE1 dye cs inconclusive, EndoIV counter -9%, APE1 inh-2 11µM* and APE1 FP inconclusive.
CC(=O)N[C@H]1C(O[C@@H]2O[C@H](C[C@@H](O)[C@H]3O[C@@H](N4CCC(=O)NC4=O)[C@H](O)[C@@H]3O)[C@H](O)[C@H](O)[C@H]2NC(=O)/C=C/CCCCCCCCCCC(C)C)OC(CO)[C@@H](O)[C@@H]1O (stereo partly drawn) was read as RECQ1 inh -9%, BLM helicase inh -9%, APE1 inh-1 7.9µM*, GCN5L2 inh -3%, APE1 dye cs 103%[57.1 µM], EndoIV counter 11%[57.1 µM], APE1 inh-2 2.5µM* and APE1 FP -57%[57.1 µM].
`C=C(C)CCOC(=O)C(CC(=O)O)NCc1ccco1` (stereo not drawn) gave RECQ1 inh -5%, FEN1 inh 6%, BLM helicase inh -4%, PI5P4Ka inh -9, APE1 inh-1 inconclusive, GCN5L2 inh -5% and APE1 inh-2 inconclusive.
O=[N+]([O-])c1ccc(Nc2ccccc2)c2nonc12 was read as FEN1 inh -17%, BLM helicase inh -14%, PI5P4Ka inh -26, APE1 inh-1 15% and GCN5L2 inh -3%.
Screening CC(=O)Oc1ccc(-c2ccc(C(=O)Nc3cccc(S(=O)(=O)N4CCOCC4)c3)cc2)cc1 returned RECQ1 inh -7%, FEN1 inh -5%, BLM helicase inh -10%, PI5P4Ka inh -4, APE1 inh-1 -6% and GCN5L2 inh -15%.
For O=C1C2C3C=CC(CC3)C2C(=O)N1c1nccs1 (stereo not drawn) the results were RECQ1 inh 22µM*, FEN1 inh -23%, BLM helicase inh -28%, PI5P4Ka inh -62*, APE1 inh-1 6.3µM*, GCN5L2 inh -16%, APE1 dye cs 54%, EndoIV counter 26%, APE1 inh-2 inconclusive and APE1 FP -45%.
`Cc1ccc(S(=O)(=O)NN2C(=O)/C(=C/c3ccc(F)cc3)SC2=S)cc1` gave FEN1 inh 3%, BLM helicase inh -6%, PI5P4Ka inh inconclusive, APE1 inh-1 4% and GCN5L2 inh -22%.
For Cc1nc(-c2ccc(O)c(O)c2)cs1 the results were RECQ1 inh inconclusive, FEN1 inh -1%, BLM helicase inh 0%, PI5P4Ka inh -7, APE1 inh-1 3.2µM*, GCN5L2 inh -7%[0.501 µM], APE1 dye cs 1%, EndoIV counter 183%, APE1 inh-2 -8%[24.4 µM] and APE1 FP -3%.
